Hits are enriched below; roughly 3.9% of the tested compounds scored in any of these assays.
CCHF vOTU inh = blocks the CCHF virus ovarian tumor domain protease | 370,000 tested, 0.55% active | CCHFV vOTU protease, Pep-AMC fluorescence | inhibition, % at 11.5 µM; in the data active = inhibition above about 30%; note: 0% = vehicle wells with enzyme and 100% = no enzyme wells
SARS 3CLpro inh = SARS-CoV 3CLpro protease inhibition; P0C6X7; recombinant SARS-CoV 3CLpro, quenched FRET peptide cleavage; inhibition, % at 6 µM; 290,000 tested, 0.14% active; in the data active = inhibition above about 12%
Bead autofluor = counter-screen for toxin protease inhibitors: compound fluorescence; fluorescence intensity (concentration not given with the values); 360,000 tested, 3.1% active; compound autofluorescence counterscreen, microsphere flow cytometry; active compounds read high; AID 624483; in the data active = fluorescence intensity above about 16000; inconclusive = no clear call, values can overlap the other calls
Anthrax LF prot = anthrax lethal factor protease inhibition | AID 588501 | 360,000 tested, 0.12% active | multiplex microsphere protease cleavage assay, LF | P15917 | inhibition, % at 10 µM; note: plate controls were buffer without enzyme for full effect and enzyme alone for no effect
BoNT-A LC inh2 = inhibitors of Botulinum neurotoxin A light chain protease; multiplex microsphere protease substrate cleavage, flow cytometry; inhibition, % at 10 µM; 360,000 tested, 0.17% active; AID 588499; note: plate controls were buffer without enzyme for full effect and enzyme alone for no effect
BoNT F protease = BoNT F light chain protease inhibition; Multiplex microsphere protease cleavage assay, flow cytometry; inhibition, % at 10 µM; 360,000 tested, 0.22% active; in the data active = inhibition above about 35%, passing the limit was not always enough; inconclusive = no clear call, values can overlap the other calls; note: plate controls were buffer without enzyme for full effect and enzyme alone for no effect
Active calls of the source: *. Cut-off read from the data, not from the text of the source, unless noted: active = inhibition above about 30%; inconclusive = no clear call, values can overlap the other calls; inactive = below that.

How did COc1ccc([C@@H]2[C@H]3C(=O)N(c4cccc(C(F)(F)F)c4)C(=O)[C@H]3ON2C)cc1 do in these assays?
CCHF vOTU inh: -3.4; SARS 3CLpro inh: -0.6; Bead autofluor: 21509*; Anthrax LF prot: -0.8; BoNT-A LC inh2: 1.9; BoNT F protease: 3.9

How did O=C(NC1CCCCC1)C(c1ccc(F)cc1)N(Cc1ccco1)C(=O)Cn1nnc2ccccc21 (centres undefined) do in these assays?
CCHF vOTU inh: -9.0; SARS 3CLpro inh: -6.2; Bead autofluor: 18842*; Anthrax LF prot: -0.3; BoNT-A LC inh2: 2.0; BoNT F protease: 3.7

What do the screens show for `Cn1c(O)c(C2=c3ccccc3=NC2=O)sc1=Nc1ccc(Cl)cc1`?
CCHF vOTU inh: 4.1; SARS 3CLpro inh: 2.5; Bead autofluor: 19149*; Anthrax LF prot: 0.3; BoNT-A LC inh2: 2.8; BoNT F protease: 2.3

How did Cc1ccc(-n2c(SCC(=O)Nc3ccc(OCc4ccccc4)cc3)nnc2-c2ccco2)cc1 do in these assays?
CCHF vOTU inh: 9.1

What do the screens show for `Cc1ccc(CNC(=O)c2c(C)cc(=O)oc2C)cc1`?
CCHF vOTU inh: 9.9; SARS 3CLpro inh: -2.9; Bead autofluor: 10776; Anthrax LF prot: -2.8; BoNT-A LC inh2: -0.7; BoNT F protease: 3.3

How did CSc1nnc(-c2cc(C)on2)n1-c1ccccc1 do in these assays?
CCHF vOTU inh: 5.0; SARS 3CLpro inh: 1.8; Bead autofluor: 2153; Anthrax LF prot: 2.7; BoNT-A LC inh2: 0.0; BoNT F protease: 2.9

Results for Cc1c(NC(=O)/C=C/c2cccs2)c(=O)n(-c2ccccc2)n1C ?
CCHF vOTU inh: -0.2; SARS 3CLpro inh: -5.4; Bead autofluor: 22938*; Anthrax LF prot: -0.2; BoNT-A LC inh2: -0.2; BoNT F protease: -1.4

What do the screens show for `COC(=O)c1ccc(NC(=S)N2CCN(Cc3cccc(C)c3)CC2)cc1`?
CCHF vOTU inh: 3.4; SARS 3CLpro inh: 3.4; Bead autofluor: 21917*; Anthrax LF prot: 3.6; BoNT-A LC inh2: 2.6; BoNT F protease: 5.1

What do the screens show for `CN1OC[C@@H]2CN(Cc3ccccc3)[C@H](c3ccc(N4CCCCC4)cc3)C[C@@H]21`?
CCHF vOTU inh: 5.1; Bead autofluor: 12789; Anthrax LF prot: -22.2; BoNT-A LC inh2: -7.1; BoNT F protease: -5.9

How did O=C(CSc1ncn(-c2ccccc2)n1)Nc1nc2c(s1)CCCC2 do in these assays?
CCHF vOTU inh: -12.5; SARS 3CLpro inh: 2.0; Bead autofluor: 10119; Anthrax LF prot: -0.8; BoNT-A LC inh2: 0.4; BoNT F protease: -1.6

Results for COC(=O)c1cc(-c2cccs2)c(=O)n2c1CCC2 ?
CCHF vOTU inh: -76.0

Results for C[C@@H]1C[C@@H]2O[C@H]2CCCCC(=O)Cc2cc(O)cc(O)c2C(=O)O1 ?
CCHF vOTU inh: 6.0

Results for N#Cc1ccc(CSc2nnc(COc3ccccc3)n2-c2ccccc2)cc1 ?
CCHF vOTU inh: 3.8; SARS 3CLpro inh: 3.7; Bead autofluor: 24330*; Anthrax LF prot: -0.9; BoNT-A LC inh2: -5.6; BoNT F protease: -9.4

Results for O=C(CSCc1ccccc1Cl)Nc1ccc2c(c1)OCCO2 ?
CCHF vOTU inh: 4.5; SARS 3CLpro inh: 1.4; Bead autofluor: 20949*; Anthrax LF prot: -3.2; BoNT-A LC inh2: inconclusive; BoNT F protease: 6.4

Results for COc1ccc(/C=C2/SC(=S)N(CCC(=O)O)C2=O)cc1 ?
CCHF vOTU inh: 9.9; SARS 3CLpro inh: 2.4; Bead autofluor: 21113*; Anthrax LF prot: -2.0; BoNT-A LC inh2: -1.6; BoNT F protease: -1.3

How did Cn1c(=O)cc(OCCCC(=O)Nc2ccccn2)c2ccccc21 do in these assays?
CCHF vOTU inh: -7.0; SARS 3CLpro inh: 0.6; Bead autofluor: 22529*; Anthrax LF prot: -2.2; BoNT-A LC inh2: 1.1; BoNT F protease: -0.3

Results for N/C(Cc1ccc(Cl)cc1)=N\OC(=O)c1ccccc1 ?
CCHF vOTU inh: 8.7; SARS 3CLpro inh: 0.1; Bead autofluor: 4345; Anthrax LF prot: -1.0; BoNT-A LC inh2: 0.9; BoNT F protease: 41.6*

What do the screens show for `FC(F)(F)c1cc(-c2ccco2)nc(N2CCN(Cc3ccccc3)CC2)n1`?
CCHF vOTU inh: 6.3; SARS 3CLpro inh: 3.5; Bead autofluor: 21755*; Anthrax LF prot: -4.0; BoNT-A LC inh2: -5.6; BoNT F protease: -8.9

How did CC1(C)Cc2nc3oc4c(=O)n(CC(=O)Nc5ccccc5)cnc4c3cc2CO1 do in these assays?
CCHF vOTU inh: -1.1; SARS 3CLpro inh: 0.3; Bead autofluor: 2473; Anthrax LF prot: 1.4; BoNT-A LC inh2: 0.2; BoNT F protease: -3.9

What do the screens show for `CCc1cc(C(=O)OC)c(N2C(=O)C3C4C=CC(C4)C3C2=O)s1` (centres undefined)?
CCHF vOTU inh: -7.1; SARS 3CLpro inh: -2.1; Bead autofluor: 23671*; Anthrax LF prot: -1.2; BoNT-A LC inh2: -0.1; BoNT F protease: -2.7

What do the screens show for `CC(=O)Nc1ccc(C(CCCc2ccccc2)C2=CCCCC2)cc1` (centres undefined)?
CCHF vOTU inh: 13.4

How did CCN(CC)C(=O)CC[C@H]1CC[C@]2(CCCN(C(=O)c3ccccc3)C2)O1 do in these assays?
CCHF vOTU inh: 2.9

Results for COc1ccc(OC)c(/C=C2\SC(=S)N(Cc3cccnc3)C2=O)c1 ?
CCHF vOTU inh: 23.1; SARS 3CLpro inh: -2.6; Bead autofluor: 3135; Anthrax LF prot: 20.7; BoNT-A LC inh2: 41.7*; BoNT F protease: 13.2

How did CCOC(=O)c1oc2nc(CC(C)C)c3c(c2c1N)CCC3 do in these assays?
CCHF vOTU inh: -63.8; SARS 3CLpro inh: -3.0; Bead autofluor: 20183*; Anthrax LF prot: -2.6; BoNT-A LC inh2: -0.6; BoNT F protease: 1.6

How did CCOC(=O)/C=c1\s/c(=C(\C#N)C(=O)NC)n(-c2ccccc2)c1=O do in these assays?
CCHF vOTU inh: 9.9; SARS 3CLpro inh: -4.0; Bead autofluor: 3483; Anthrax LF prot: -1.6; BoNT-A LC inh2: 0.5; BoNT F protease: -5.0

How did CCc1nnc(NC(=O)c2ccc(COc3ccccc3)o2)s1 do in these assays?
CCHF vOTU inh: 0.0; SARS 3CLpro inh: 1.5; Bead autofluor: 17254*; Anthrax LF prot: -3.7; BoNT-A LC inh2: -3.0; BoNT F protease: -3.3

What do the screens show for `CCC(C)c1ccccc1NC(=O)c1cccnc1` (centres undefined)?
CCHF vOTU inh: -6.2; SARS 3CLpro inh: -4.1; Bead autofluor: 23335*; Anthrax LF prot: -5.0; BoNT-A LC inh2: -2.4; BoNT F protease: -3.3

Results for CN(C)c1ccc(C(=O)NC2CCCCN(Cc3ccc(Cl)cc3)C2=O)cc1 (centres undefined) ?
CCHF vOTU inh: 7.3

What do the screens show for `CCN(CCCNC(=O)c1c(C)cc(=O)oc1C)c1cccc(C)c1`?
CCHF vOTU inh: 1.4; SARS 3CLpro inh: -2.6; Bead autofluor: 22991*; Anthrax LF prot: -7.0; BoNT-A LC inh2: 1.2; BoNT F protease: 1.6

Results for O=C(c1ccc2c(c1)OCCO2)C1CCN(S(=O)(=O)c2ccccc2F)CC1 ?
CCHF vOTU inh: -2.2; SARS 3CLpro inh: 2.3; Bead autofluor: 23887*; Anthrax LF prot: -6.8; BoNT-A LC inh2: inconclusive; BoNT F protease: -1.2

How did O=C1CCCCC1CCS(=O)(=O)NCc1ccccc1 (centres undefined) do in these assays?
CCHF vOTU inh: -0.8
